Values joined by “and” are separate entries in the source; they are usually repeats but may differ in a detail not shown here. Identical values can stand only once. Out of some 350,000 compounds screened, about 31,000 (8.9%) were called active. Inconclusive results (about 15%) are left out. Calls follow the shape of the dose curve; as a rule, active = well fitted inhibition curve with a large enough effect; inconclusive = small, poorly fitted or top-dose-only effect; inactive = no such curve, though single readings can be large or run the other way. The sample as a whole holds a higher share of actives than the screen did. Where a structure was tested more than once in an assay, its records may differ in their call.
biological target: Histone-lysine N-methyltransferase EHMT2 (Homo sapiens) (UniProt Q96KQ7); test: qHTS Assay for Inhibitors of Histone Lysine Methyltransferase G9a; settings: G9a H3K9 monomethylation, AlphaScreen, 2 h; series mostly up to 59 µM; activity, negative = inhibition: at the top concentration; also: nearly all actives have a fitted effect of over 75% in size
Sequence (Q96KQ7 913-1193 limits assumed): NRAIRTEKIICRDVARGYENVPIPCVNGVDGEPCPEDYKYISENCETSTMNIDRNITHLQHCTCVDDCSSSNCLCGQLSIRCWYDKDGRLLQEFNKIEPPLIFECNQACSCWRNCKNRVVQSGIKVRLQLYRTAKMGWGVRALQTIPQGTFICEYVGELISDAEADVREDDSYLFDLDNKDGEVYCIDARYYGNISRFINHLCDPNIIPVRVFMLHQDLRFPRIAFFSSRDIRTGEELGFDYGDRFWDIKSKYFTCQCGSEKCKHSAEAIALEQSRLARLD
Method in brief: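 Methyltransferase reactions run at room temperature for 2 h (20 nM enzyme, 500 nM biotin-H3K9 peptide, 20 uM SAM) after a 15 min compound preincubation; product detected by AlphaScreen beads and anti-H3K9me1 antibody.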
% is scaled to controls: 0 for no effect and ±100 for the full control effect; potency is read from the fitted curve at half-maximal effect.

activity, negative = inhibition, inactive:
CCOc1ccc(C(O)Cc2nc3ccccc3n2C)cc1 (configuration not stated) -10.2%
O=C(c1ccc(C(F)(F)F)cc1)N1CCC(c2nc(-c3ccc(S(=O)(=O)N4CCCC4)cc3)no2)CC1 1.19%
CCOC(=O)c1c(N)n(-c2cccc(C)c2C)c2nc3ccccc3nc12 2.49%
CC(OC(=O)/C=C/c1ccccc1)C(=O)Nc1ccc(C(N)=O)cc1 (configuration not stated) 0.935% [at 12.7 µM]
Cc1ccccc1CN1CCC(CNC(=O)c2c(C)oc3ncnc(N4CCCCC4)c23)CC1 -14.7%
CC(=O)c1ccc(N2CCN(c3nc4c(S(=O)(=O)c5ccccc5)nnn4c4ccc(Cl)cc34)CC2)cc1 6.74%
COc1ccccc1N1CCN(C(CNC(=O)C(=O)NCc2ccc(C)cc2)c2cccnc2)CC1 (configuration not stated) -1.43%
COc1ccc(NC(=O)CCN2C(=O)/C(=C/c3ccc4c(c3)OCO4)SC2=S)cc1 7.02% [at 12.7 µM]
CC(OC(=O)/C=C/c1ccccc1)C(=O)NC1CCCCC1C (configuration not stated) 27.1% [at 12.7 µM]
CCC(=O)N1CCc2cc(S(=O)(=O)NC(Cc3ccccc3)C(=O)NCc3ccccc3)ccc21 (configuration not stated) 1.47%
COc1cccc(C(=O)NNC(=O)c2cccc(F)c2)c1 4.31% [at 102 µM]
Cc1ccc(Cl)cc1NC(=O)CSc1nccn1C -2.21%
COc1ccc(N2CCN(c3ccc([N+](=O)[O-])nc3)CC2)cc1 -35.1% [at 102 µM]
O=C(NCC12CC3CC(CC(C3)C1)C2)c1cc2nc(-c3ccccc3)cc(C(F)(F)F)n2n1 -1.06%
COc1ccc(-c2c3c(=O)n(C)c(=O)n(C)c3c3c(C)nc4ccccc4n23)cc1 7.67%
CN(CC(=O)Nc1ccc(Cl)cc1)C(=O)c1ccc(COc2ccccc2)cc1 18.8%
O=c1[nH]c2ccc(S(=O)(=O)N3CCCC3)cc2[nH]1 2.56% [at 102 µM]
COc1ccc(C(=O)Nc2ccccc2C(=O)N/N=C/c2ccc(O)c(OC)c2)cc1 -4.54% [at 2.33 µM]
CCOc1ccc(CC(=O)NCCc2csc3nc(-c4ccccc4F)nn23)cc1 34.6%
O=S(=O)(c1ccc(Br)cc1)c1nnn2c1nc(NC1CCCCCC1)c1sccc12 -20.4%
Fc1cccc(-n2ncc3c2ncn2nc(-c4ccccc4Cl)nc32)c1 5.95%
Cc1c(C(=O)N2CCOCC2)[nH]c2ccc(OCc3ccccc3)cc12 -37.5% [at 12.7 µM]
Cc1ccc2c(c1)N(C(=O)CCC(=O)NCc1ccccc1F)CC(C)O2 (configuration not stated) -28.8%
CCCN(C(=O)Cn1ncc2c([nH]c3ccc(C)cc32)c1=O)c1ccccc1C -4.99%
CCOc1ccccc1N(C)C(=O)c1cc2c(s1)-c1ccccc1OC2 19.4%
O=C(C1CCC1)N1CCN(S(=O)(=O)c2ccc([N+](=O)[O-])cc2)CC1 -3.47% [at 12.7 µM]
COc1ccc(NC(=O)CSc2nnc(Cc3ccccc3)c(=O)n2N)cc1 -45.5% [at 102 µM]
Cc1ccc(-n2nnnc2CNC(=O)c2ccccc2C)cc1C 2.96%
COC(=O)[C@]1(C)N[C@H](c2ccc(-c3ccc(Cl)c(Cl)c3)cc2)[C@@H]2C(=O)N(C)C(=O)[C@@H]21 12.5% [at 2.33 µM]
Cc1nc(C)c(C(=O)Nc2ccc(C)c(F)c2)o1 20.5% [at 12.7 µM]
CCOc1ccccc1NC(=O)C1=C(C)Nc2ncnn2C1c1ccc(NC(C)=O)cc1 (configuration not stated) 14.9%
Cc1ccc(Cl)c(OCC(=O)N2CCc3ccccc3C2)c1 4.26% [at 102 µM]
Cc1cc(C)cc(NC(=O)CCCc2nc(-c3ccccc3Cl)no2)c1 6.38%
Cc1cccn2c(=O)c3cc(C(=O)NC4CCCCC4)sc3nc12 3.36% [at 102 µM]
CCC1(CC)Cc2ccccc2-c2nc(CCl)[nH]c(=O)c21 -21.1% [at 102 µM]
CCCCn1c(=O)c(CCC(=O)OCC(=O)Nc2ccc(C)c(Cl)c2)nc2ccccc21 21.2%
CCCCOC(=O)/C(C#N)=C/c1ccc(-c2cccc(C(F)(F)F)c2)o1 -1.47%
COc1cc(NC(=O)Nc2ccc(C)cc2)cc([N+](=O)[O-])c1 9.42% [at 2.33 µM]
CCn1cc(C(=O)NCCc2ccccc2)c(=O)c2cc(S(=O)(=O)N3CCCCCC3)ccc21 -10.9%
COc1ccccc1C(=O)NC(CCSC)C(=O)NNC(=O)c1ccccc1C (configuration not stated) 25.8% [at 0.501 µM]
Cc1ccc(C(=O)N2CCN(C(=O)N3CCOCC3)CC2)cc1 -4.57%
COc1ccc(CCc2nc(-c3cccs3)no2)cc1 181% [at 102 µM]
Cc1cccc(NC(=O)c2sc(-c3ccccc3)nc2-c2ccc([N+](=O)[O-])cc2)c1 -11.3%
C[C@H](OC(=O)n1ccnc1)[C@@H]1O[C@@]2(C)CCC[C@@H]1O2 9.09% [at 0.501 µM]
COc1cccc(NC(=O)CSC2=Nc3ccccc3C3=NC(CC(=O)NC4CCCCC4)C(=O)N23)c1 (configuration not stated) -0.713%
O=C(O)CCCn1cc(NC(=O)COc2cccc(Cl)c2)cn1 6.71% [at 102 µM]
CCCCc1nn2c(=O)cc(COC(=O)c3ccccc3NC(=O)C(C)(C)C)nc2s1 25.7%
COc1ccc(-c2noc(CSc3nc(C)cc(=O)[nH]3)n2)cc1OC 5.63%
CCOc1ccc(NC(=O)c2ncoc2-c2ccco2)cc1 7.16%
Cc1ccc(C)c(OCCC(=O)OCC(=O)c2ccc3c(c2)NC(=O)CO3)c1 6.89% [at 12.7 µM]
COc1ccccc1NC(=O)c1cc(S(=O)(=O)NCCc2ccccc2)ccc1F -2.37%
CCOc1ccc(NC(=O)CC2C(=O)N(c3cccc(OC)c3)C(=O)N2C2CCCCC2)cc1 (configuration not stated) -36.5%
CCN(CC(=O)Nc1c(F)cccc1F)C(=O)C1CCC1 -3.45% [at 102 µM]
CC1CCCCC1NC(=O)c1cn(C)c2ccc(S(=O)(=O)N3CCOCC3)cc2c1=O (configuration not stated) -4.36% [at 102 µM]
Cc1ccc(C(=O)Nc2ccn(C)n2)cc1 0.254% [at 12.7 µM]
NC(=O)CSc1nc2c(oc3ccccc32)c(=O)n1Cc1ccccc1 0.31%
Cc1c(NC(=O)Nc2ccc(F)c(Cl)c2)c(=O)n(-c2ccccc2)n1C 9.59%
Clc1ccc(CSc2nnc(/C=C/c3ccccc3)o2)c(Cl)c1 19.9%
O=C(COc1ccc(/C=N/NS(=O)(=O)c2ccccc2)cc1)NCCc1ccccc1 -4.68% [at 2.33 µM]
O=C1N[C@@H](Cc2ccccc2)C(=O)N2[C@H]1C[C@]1(Br)c3ccccc3N(S(=O)(=O)c3ccccc3)[C@H]21 7.4% [at 2.33 µM]
COc1ccccc1-c1sc2ccccc2c1-c1ccc(C(C)=O)cc1 226% [at 102 µM]
CCCOc1ccc(C2c3c(-c4ccccc4O)n[nH]c3C(=O)N2Cc2cccnc2)cc1 (configuration not stated) -1.26%
COc1ccc(C)cc1NC(=O)c1cc(-c2ccccc2)nc2c1cnn2C(C)C 0.616% [at 12.7 µM]
O=C(CSc1nncs1)NC1CCCc2ccccc21 (configuration not stated) 3.13% [at 102 µM]
CCOc1ccc(CCNC(=O)CCc2nnc3ccc(N4CCCC4)nn23)cc1OCC -10.3% [at 102 µM]
Cc1ccccc1NC(=O)NCC1CCN(Cc2cccc(Cl)c2)CC1 2.62% [at 2.33 µM]
COc1ccc(NC(=O)N2CCCn3nc(C)cc32)cc1OC 5.44%
CCOc1ccc(C(C)NC(=O)CN2C(=O)NC3(CCCCC3)C2=O)cc1OCC (configuration not stated) -0.826%
COc1ccc(-c2nc3sc(CCNC(=O)C(C)(C)C)c(C)n3n2)cc1 2.38%
O=C(CSc1ncc(CO)n1Cc1ccc(F)cc1)NCc1ccco1 -3.33%
CNC(=O)NC(=O)CSc1nnc(-c2ccc(F)cc2)n1CC1CCCO1 (configuration not stated) -5.04% [at 102 µM]
CCCOc1ccc(-c2c(C(=O)N/N=C/c3ccco3)nnn2-c2nonc2N)cc1 19.6% [at 102 µM]
CNC(=O)CSc1nnc(CCc2ccccc2)n1-c1ccccc1 -17.5%
COc1ccc(NC(=O)CN(C)C(=O)c2ccc(NC3CC3)c([N+](=O)[O-])c2)cc1 -3.73% [at 2.33 µM]
COc1ccc(OCCCCN2CCC(C)CC2)cc1 5.74% [at 102 µM]
Cc1ccccc1Nc1nn2c(=O)c3ccc(C(=O)NCCc4ccc(Cl)cc4)cc3nc2s1 -4.26%
Cc1ccc(S(=O)(=O)N(CC(=O)NCc2ccco2)c2ccccc2C)cc1 -17.8% [at 102 µM]

Potency, active:
O=C(Cc1ccccc1)NC(=S)Nc1ccc(N2CCCCC2)cc1 7.94 µM
Cc1ccc(N2C(=O)CC(NCc3ccc4c(c3)OCO4)C2=O)cc1Cl (configuration not stated) 39.8 µM
O=C(CSc1nc2ccc([N+](=O)[O-])cc2[nH]1)c1ccc(Cl)cc1 5.01 µM
CC(=O)Cc1nsc(NC(=O)c2csc3c2CCCC3)n1 2.51 µM
COc1cccc(NC(=O)CN(C)C(=O)CSC(=S)N2CCCC2)c1 14.1 µM
Cc1cc(Cl)ccc1OCC(=O)N(Cc1ccc(N(C)C)cc1)C1CCS(=O)(=O)C1 (configuration not stated) 10 µM
Oc1ccc(Cn2cc[nH]c2=S)cc1 3.16 µM and 2.99 µM
CCc1nnc(NS(=O)(=O)c2ccc(NC(=S)NC(=O)/C=C/c3cccs3)cc2)s1 44.7 µM
Cn1c(SCC(=O)N/N=C/c2ccc(O)c(O)c2)nc2ccccc21 17.8 µM
CC(=O)c1ccc(OCCN2CCOCC2)cc1 25.1 µM
CCOC(=O)c1sc(NC(=O)CSc2nc(C)cc(C(F)(F)F)n2)c(C#N)c1C 11.2 µM
O=C(CN1CCN(S(=O)(=O)/C=C/c2ccccc2)CC1)Nc1ccc(N2CCOCC2)cc1 35.5 µM
O=[N+]([O-])c1ccc(S(=O)(=O)Nc2cccc(-c3ccc(N4CCCC4)nn3)c2)cc1 10 µM
Cc1ccc(N/N=C2\COC(C)(C)CC2=O)cc1 44.7 µM
CC(Sc1cccc[n+]1[O-])C(=O)Nc1cccc(S(=O)(=O)N2CCOCC2)c1 (configuration not stated) 8.91 µM
O=C(CN1CCN(c2ccc(O)cc2)CC1)NC1CCCc2ccccc21 (configuration not stated) 25.1 µM
CCc1cccc2c(C=C(C#N)C#N)cn(CC(=O)N3CCCCC3)c12 44.7 µM
CC(CN1CCCCC1)c1ccccc1 (configuration not stated) 11.2 µM
Brc1ccccc1C1Nc2cccc3cccc(c23)N1 44.7 µM

Potency, inactive and 12.6 µM (active):
COC(=O)[C@H]1[C@H]2C[C@H]3c4[nH]c5ccccc5c4CCN3C[C@@H]2CC[C@@H]1O

Reference: PubChem BioAssay AID504332 (National Center for Advancing Translational Sciences (NCATS), 2011)
